Screening data as filed in PubChem BioAssay.
In the library only some 2.3% were active in any assay of this set; here they are far more common.
CHO-K1 Ca antag – nonselective inhibitor or artifact in parental CHO-K1 cells; ATP-induced calcium, Fluo-8 fluorescence; inhibition, % at 3 µM; hit rate 0.6% among 360,000; AID 602250;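 active = inhibition above a per-plate cutoff, the plate's mean sample inhibition plus 3 SD, cut at about 24% in these data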;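 also: 0% = DMSO plus EC80 ATP and 100% = DMSO alone without ATP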
M1 PAM – potentiates human M1 receptor response to acetylcholine; P11229; CHO-K1 hM1, Fluo-8 calcium fluorescence, ACh EC20; 0% = ACh EC20, 100% = maximal ACh; activation, % at 3 µM; hit rate 0.088% among 360,000; in the data active = activation above about 19%, passing the limit was not always enough
Target sequence (P11229 whole entry, looked up): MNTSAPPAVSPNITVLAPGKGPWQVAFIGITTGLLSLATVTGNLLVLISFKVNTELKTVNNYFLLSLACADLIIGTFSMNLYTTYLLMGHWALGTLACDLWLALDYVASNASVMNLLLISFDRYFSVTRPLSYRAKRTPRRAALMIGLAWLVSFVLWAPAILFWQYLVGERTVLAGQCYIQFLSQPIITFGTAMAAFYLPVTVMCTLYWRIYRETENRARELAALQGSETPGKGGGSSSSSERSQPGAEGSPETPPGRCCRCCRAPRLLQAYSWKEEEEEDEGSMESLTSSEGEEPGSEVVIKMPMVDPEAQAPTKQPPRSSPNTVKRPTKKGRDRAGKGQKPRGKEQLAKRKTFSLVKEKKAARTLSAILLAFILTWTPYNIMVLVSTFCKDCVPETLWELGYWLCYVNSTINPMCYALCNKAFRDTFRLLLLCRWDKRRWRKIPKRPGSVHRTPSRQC
CHRM1 antagonist – blocks human M1 muscarinic receptor | hit rate 1.3% among 360,000 | CHO-K1 hM1, Fluo-8 calcium fluorescence, ACh EC80 antagonist | inhibition, % at 3 µM;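 active = percent inhibition above its own plate's cutoff, namely the mean of that plate's compound wells plus 3 SD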;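 also: peak over basal fluorescence ratio during 140 s after agonist addition; 0% = ACh EC80 plus DMSO and 100% = DMSO alone without agonist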
CHO-K1 Ca ag – nonselective activator or artifact in parental CHO-K1 cells | hit rate 0.48% among 360,000 | Fluo-8 calcium fluorescence; scaled to maximal ATP response, vehicle zero | activation, % at 3 µM; in the data active = activation above about 15%;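 also: untransfected CHO-K1 host cells lacking M1 receptor as counterscreen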
CHRM1 agonist – activates human CHRM1 receptor. P11229. CHO-K1 hM1, Fluo-8 calcium fluorescence, agonist mode; 0% DMSO, 100% acetylcholine EC100. activation, % at 3 µM. hit rate 0.33% among 360,000. AID 588814;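 active = activation above the run's mean compound activation plus 3 SD, cut at about 16% in these data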;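 also: peak over basal fluorescence ratio within a 140 s kinetic read after compound addition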
CHO-K1 Ca PAM – nonselective activator or artifact in parental CHO-K1 calcium assay; ATP EC20, Fluo-8 calcium fluorescence; 0% at ATP EC20, 100% at ATP max; activation, % at 3 µM; hit rate 0.02% among 360,000; AID 602247;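 active = activation above the run cutoff, the mean activation of all test compounds plus 3 SD, cut at about 40% in these data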;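 also: peak over basal fluorescence ratio in a 140 s read after ATP addition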
* marks the source's active call; other numbers are inactive results.

SMILES | CHO-K1 Ca antag | M1 PAM | CHRM1 antagonist | CHO-K1 Ca ag | CHRM1 agonist | CHO-K1 Ca PAM
CC(C)(C)OC(=O)C[C@@H]1C/C=C\C[C@H](CC(=O)N[C@H](CO)Cc2ccccc2)C(=O)N[C@@H](Cc2c[nH]c3ccccc23)COC1=O | -5 | -2 | -9 | 0 | -7 | 4
CCC1CCCCN1CCCNC(=O)Cn1ncc2c(C)n(Cc3ccccc3Cl)c(C)c2c1=O (stereo not drawn) | -2 | -30 | 44* | 0 | -14 | 3
CCN(CC)CCNC(=O)c1ccc(NC(=O)c2ccc(S(=O)(=O)N3CCCCCC3)cc2)cc1 | -10 | -11 | 10 | 1 | -8 | 14
CC(NCC(O)COc1ccc2ccccc2c1)c1ccccc1 (stereo not drawn) | 10 | 15 | -7 | 16* | -2 | -14
Cc1cc(-c2cn3ccccc3n2)c(C)n1-c1ccccc1 | -6 | -19 | 34* | 0 | -6 | -14
COc1ccc(C(=O)CCC(=O)N2CCN(c3cc(C)ccc3C)CC2)cc1 | -9 | -10 | 3 | 8 | -2 | 6
CC(C)[C@H](NS(=O)(=O)c1ccc2c(c1)OCCO2)C(=O)OCC(=O)Nc1cc(Cl)ccc1Cl | 6 | -16 | 31* | 7 | 1 | 13
COc1cc(NC(=O)CN2C(=O)C(=O)N(CC(C)C)C2=O)cc(OC)c1 | 5 | 14 | -19 | 1 | 2 | -20
Oc1cccc2cc3cccc(O)c3c(O)c12 | -2 | -2 | -16 | 0 | -2 | -12
Cc1cc(C)nc(NC(=NCc2ccc3c(c2)OCO3)NC(=O)Nc2ccccc2)n1 | 2 | -14 | 32* | 0 | -7 | -4
Cc1c(NC(=O)C(C)OC(=O)c2ccc([N+](=O)[O-])cc2Cl)c(=O)n(-c2ccccc2)n1C (stereo not drawn) | 10 | 5 | -9 | 0 | -4 | 4
CCN(CC)C(=O)Oc1ccc(Cl)c2cccnc12 | -9 | 4 | 2 | -1 | -3 | 4
CC1CCCN(C/C=C/c2ccccc2[N+](=O)[O-])C1 (stereo not drawn) | -19 | -5 | 6 | 1 | -15 | 8
COc1ccc2c(O)c(-c3c(C)cc(C)cc3C)c(=O)[nH]c2c1 | 6 | 1 | -4 | 0 | -3 | 9
CCCCn1c(N)c(N(CC(C)C)C(=O)c2ccc(S(=O)(=O)N3CCCCC3)cc2)c(=O)[nH]c1=O | -1 | 9 | -10 | 0 | -4 | -30
CN(CC1CCCN(CCc2ccccc2F)C1)C(=O)c1cc2ccccc2o1 (stereo not drawn) | -1 | -31 | 96* | 2 | -9 | 11
CC(C)Nc1nc(NCCN2CCNC2=O)c2sccc2n1 | -9 | -1 | -11 | 0 | -9 | 17
CCOC(=O)c1oc2ccc(Br)cc2c1COC(=O)C1=COCCO1 | -12 | -25 | 57* | 0 | -7 | -14
O=C(c1cc2cc(F)ccc2[nH]1)N(Cc1cccnc1)CC1CCCN(C2CCCCC2)C1 (stereo not drawn) | -5 | -21 | 35* | 0 | -6 | 0
Cc1cc(S(=O)(=O)N2CCN(c3ccc(F)cc3)CC2)ccc1-n1cnnn1 | -16 | 4 | -5 | 6 | -6 | 9
CCCCN(CCCC)c1ccc(C(=O)c2ccccc2C(=O)O)c(O)c1 | -1 | -12 | 5 | 15* | 37* | 8
COc1ccc(NS(=O)(=O)c2ccc(C(=O)N3CCN(c4ccc(F)cc4)CC3)cc2)cc1 | 1 | -15 | 28 | 16* | 9 | -7
Cc1ccccc1S(=O)(=O)Cc1ccc(C(=O)N2CCN(c3ccccc3F)CC2)o1 | -14 | -8 | 8 | 9 | 2 | -3
CCOc1ccc(-c2c(C(=O)N/N=C(\C)c3cccs3)nnn2-c2nonc2N)cc1 | -19 | 7 | -6 | 2 | 7 | 13
O=C(O)C1C2C=CC(C2)C1C(=O)NCc1cccs1 (stereo not drawn) | -10 | 11 | -7 | 0 | -9 | 18
SMILES | CHO-K1 Ca antag | M1 PAM | CHRM1 antagonist | CHO-K1 Ca ag | CHRM1 agonist | CHO-K1 Ca PAM
COc1cccc(C(CNC(=O)C(c2ccccc2)c2ccccc2)N(C)C)c1 (stereo not drawn) | -7 | -33 | 55* | 1 | -12 | -14
O=C1NC(Cc2ccccc2)c2nc3cc(F)c(F)cc3c(=O)n2-c2cc3ccccc3cc21 (stereo not drawn) | 7 | 0 | 11 | 1 | -5 | -6
COc1ccc(F)cc1S(=O)(=O)Nc1cc2c3c(c1)CCC(=O)N3CCC2 | -6 | 7 | -6 | 2 | 2 | 22
Cc1cccc2c1N(CCOc1ccccc1Cl)C(=O)C2=O | -3 | -1 | -16 | 1 | 24* | 18
CCCn1c(C(C)NC(=O)c2ccccc2)n[nH]c1=S (stereo not drawn) | 0 | 5 | -11 | 17* | -2 | 12
CC(C)CCN1C(Nc2ccccc2)=NC[C@@H]1CC(C)C | -7 | -2 | 5 | 1 | -13 | -5
CCn1c(N2CCN(C(=S)NCC(C)C)CC2)nc2ccccc21 | -12 | -24 | 39* | 7 | -7 | 10
O=C(NC1CCCC1)c1cc(COc2ccc3ncccc3c2)on1 | 12 | -12 | 31* | 14 | 3 | -1
CCCN(C(=O)CSCc1ccc(C)cc1)c1c(N)n(Cc2ccccc2)c(=O)[nH]c1=O | -1 | 4 | -5 | -1 | -1 | -10
CC1CCC(C(C)C)C(OC(=O)Cn2c(-c3ccc(Cl)cc3)[n+](C)c3ccccc32)C1 (stereo not drawn) | 11 | -19 | 42* | 1 | -4 | -14
Cc1ccccc1Cc1c(C)nc2nc(SCC(=O)NCCCN3CCCC3)nn2c1C | -12 | -31 | 50* | 1 | -11 | 5
CC1=C(C(=O)N(C)C)CC(CC(=O)NCCCCc2ccccc2)C(=O)N1CCCN1CCCC1=O (stereo not drawn) | -19 | 27* | -23 | 1 | 5 | 20
O=C(C[C@H]1C/C=C\C[C@H](Cc2ccc(F)cc2)C(=O)O[C@@H](c2ccccc2)CNC1=O)N[C@H](CO)Cc1ccccc1 | -3 | 2 | 9 | 13 | 37* | -1
CC(OC(=O)CNS(=O)(=O)c1ccc(C#N)cc1)C(=O)Nc1cccc(C#N)c1 (stereo not drawn) | -9 | 7 | -8 | 3 | -4 | 9
CC(C)(C)OC(=O)NCCCCCNC(=O)c1[nH]cnc1C(=O)N[C@@H](CCCCNC(=O)OC(C)(C)C)C(=O)OC(C)(C)C | -6 | -22 | 30* | 2 | -6 | -1
CSc1cccc(NC(=S)N(Cc2ccccc2)Cc2cccnc2)c1 | 19 | -2 | 8 | 1 | -5 | -12
CCCOc1cccc(C(=O)NC(=S)Nc2ccc(N3CCN(C)CC3)cc2)c1 | -11 | -30 | 58* | 1 | -13 | 17
O=C(Nc1ccc2nc3n(c(=O)c2c1)CCCCC3)C(=O)N1CCN(c2ccccc2)CC1 | -7 | -4 | 4 | 4 | -6 | 15
CCCCn1nc(C(=O)N(CC(C)C)c2c(N)n(CCCC)c(=O)[nH]c2=O)c2ccccc2c1=O | -2 | 7 | -5 | 2 | -4 | 2
NC(=O)c1ccsc1NC(=O)COC(=O)CCCOc1ccccc1 | 17 | -13 | 27 | 14 | 3 | -3
